This passage reports outcome and AC50 results from PubChem BioAssay (EPA / NIEHS).

Activity calls are given as the source filed them. How the source made its calls: active means hit-call score of the fitted dose curve at least 0.9, where 1 is the maximum; inactive means score below 0.9.

A short description of the test: ATG_PPRE_CIS: Attagene CIS-FACTORIAL HepG2 Assay for human Peroxisome Proliferator-activated Response Element (PPRE) (AID 2282958). The conditions noted are these: HepG2 PPRE cis-element reporter, Attagene transcription factor profiling; actives raise or lower the signal. The protocol:
ATG_CIS is a cell-based, multiplexed-readout assay that uses HepG2, a human liver cell line, with measurements taken at 24 hours after chemical dosing in a 24-well plate.ATG_PPRE_CIS is one of 52 assay component(s) measured or calculated from the ATG_CIS assay. It is designed to make measurements of mRNA induction, a form of inducible reporter, as detected with fluorescence intensity signals by Reverse transcription polymerase chain reaction (RT-PCR) and Capillary electrophoresis technology.Data from the assay component ATG_PPRE_CIS was analyzed into 1 assay endpoint. This assay endpoint, ATG_PPRE_CIS, was analyzed with bidirectional fitting relative to DMSO as the negative control and baseline of activity. Using a type of inducible reporter, measures of mRNA for gain or loss-of-signal activity can be used to understand the reporter gene at the transcription factor-level as they relate to the gene PPARA and PPARD and PPARG. Furthermore, this assay endpoint can be referred to as a primary readout, because this assay has produced multiple assay endpoints where this one serves a reporter gene function. To generalize the intended target to other relatable targets, this assay endpoint is annotated to the nuclear receptor intended target family, where the subfamily is non-steroidal.
Human liver HepG2 cells are transiently transfected with multiple reporter transcription units (MRTUs) in 6-well plates using FuGene 6 reagent (Roche; 3 ml FuGene/1 mg DNA). The MRTU constructs are regulated by a cis-regulating element (promoter). […] A major difference between the CIS and TRANS system is that in CIS activities of endogenous TFs are measured, whereas the TRANS assay evaluates changes in activities of exogenous, chimeric NR-Gal4 proteins. […] At the end of 24 hour incubation, total RNA was isolated using TriZol reagent (Invitrogen). The isolated RNA is then reverse-transcribed using oligo(dT) primer and Mo-MLV reverse transcriptase (Invitrogen) with DNAse I (Ambion) treatment for 30 min. The one-tenth of the produced cDNA was amplified by PCR using Taq DNA polymerase (Invitrogen) and two reporter sequence-specific primers. The PCR products were fluorescently labeled by primer extension with 6-arboxyfluorescein (6-FAM) 5'-labeled reporter sequence-specific primer (2 min at 95 C, 20 s at 68 C and 10 min at 72 C) and these products were digested with 5U of HpaI (New England Biolabs) for 2h at 37 C. The fragments were purified using Qiaquick PCR columns (Qiagen), analyzed on an ABI 3130xL genetic analyzer (Applied Biosystems) with peak positions identified by using a set of X-rhodamine (ROX)-labeled MapMarker1000 molecular weight standards (BioVentures). The raw capillary electrophoresis data was processed using Attagraph software (Attagene).
As to `CC(Cl)COP(=O)(OCC(C)Cl)OCC(C)Cl` (stereo not given), the outcome was inactive. The same measure, in the same setting: to `CCCCCCCCCCCCC` belongs “inactive”; to `c1ccc(Nc2cccc3ccccc23)cc1`, “inactive”.

Take `CCc1cccc(CC)c1`: the outcome was inactive. Same read-out and setting: in the case of `CCC1COC(=O)O1` (stereo not given) it was “inactive”; in that of `CCCCCOC(=O)CCCCC`, “inactive”; in that of `O=C1CCCCC1C1CCCCC1` (stereo not given), “inactive”. Same read-out and setting: to `C=CCCCCCCCCO` belongs “inactive”; to `COC(=O)C=Cc1ccccc1`, “inactive”; to `CO[Si](CCCS)(OC)OC`, “inactive”. `CC(=O)OCc1ccccc1`: the molecule was classed as inactive.

As to `CCCCCCCCCCCC(=O)OCC`, the result was inactive. On the same count and under the same terms, to `c1ccc2cnccc2c1` belongs “inactive”; to `O=C(O)CCC(=O)O`, “inactive”.

On to `CCCC(C)C(=O)OCC` (stereo not given), for which the call was inactive. The same measure, in the same setting: in the case of `CCCCCCCCCCCCc1ccc(O)cc1` it was “inactive”; in that of `CC1=CC(C)C(C=O)CC1` (stereo not given), “inactive”; in that of `COC(OC)(C(=O)c1ccccc1)c1ccccc1`, “inactive”. The same measure, in the same setting: in the case of `CCN1CN(CC)CN(CC)C1` it was “inactive”; in that of `CCOB(OCC)OCC`, “inactive”; in that of `CCC(C)N` (stereo not given), “inactive”. On the same count and under the same terms, in the case of `COC(=O)c1ccccc1C` it was “inactive”.

For the molecule `CCOC(=O)OC(=O)OCC`, the molecule was called inactive.

For `CC(=O)CCC=C(C)C`, the call was inactive. As to `CCC(=O)C1CC(C(C)C)CC=C1C` (stereo not given), the result was inactive. Still for that read-out and setting: in the case of `Cc1cc(=O)[nH]c(=O)[nH]1` it was “inactive”; in that of `CCCCCCCC(=O)OCC(COC(=O)CCCCCCC)OC(=O)CCCCCCC`, “inactive”. `CCOC(=O)CC(=O)c1ccccc1`: the result was inactive. In the case of `Oc1c(Cl)cc(Cl)c(Cl)c1Cl`, the half-maximal activity concentration (AC50) was 21.9 µM (active).

On to `COCC(=O)O`, for which the molecule was classed as inactive.

As for `CC(=O)C(C)C`, the molecule was classed as inactive. Same read-out and setting: to `C=C(C)C(=O)OCCCCCCCCCCCC` belongs “inactive”. Consider `C/C=C/C=C/CCCCCCCO`, for which the result was inactive. Still for that read-out and setting: in the case of `CC1C(C)(C)C2=C(C(=O)CCC2)C1(C)C` (stereo not given) it was “inactive”; in that of `CO[Si](C)(C)OC`, “inactive”; in that of `CC(C)(C)NC(=O)[C@H]1CC[C@H]2[C@@H]3CC[C@H]4NC(=O)C=C[C@]4(C)[C@H]3CC[C@]12C`, “inactive”. Still for that read-out and setting: to `C=CC(C)(O)CC/C=C(\C)CC` (stereo not given) belongs “inactive”; to `CC(=O)OC/C=C(/C)CCC=C(C)C`, “inactive”; to `CCCSSCCC`, “inactive”. On the same count and under the same terms, to `CCC(C)C(=O)OC` (stereo not given) belongs “inactive”.

The term AC50 denotes the midpoint of the concentration-response curve, whichever way the signal moves.
